High-throughput results from PubChem BioAssay.
Only some compounds are listed: those with a hit (about 4.5% of all), similar ones and a draw of the others.
HDAC3 inh: blocks human histone deacetylase 3 | AID 2718 | 0.15% of 320,000 active | recombinant HDAC3, fluorogenic peptide/trypsin coupled, fluorescence | O15379 | inhibition, % at 8.3 µM; in the data active means inhibition above about 26%, passing the limit was not always enough
GRK2 aptamer HTS: blocks RNA aptamer binding to human GRK2. AID 488847. bead flow cytometry, FAM-aptamer displacement from GRK2. P25098. inhibition of aptamer binding, % at 10 µM. 0.59% of 330,000 active;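 active means inhibition of aptamer binding above 40%, roughly 3 SD of noise, on plates passing a quality check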;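 further: median bead fluorescence of bound FAM aptamer so fluorescent compounds give negative values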
Target sequence (P25098 whole entry, looked up): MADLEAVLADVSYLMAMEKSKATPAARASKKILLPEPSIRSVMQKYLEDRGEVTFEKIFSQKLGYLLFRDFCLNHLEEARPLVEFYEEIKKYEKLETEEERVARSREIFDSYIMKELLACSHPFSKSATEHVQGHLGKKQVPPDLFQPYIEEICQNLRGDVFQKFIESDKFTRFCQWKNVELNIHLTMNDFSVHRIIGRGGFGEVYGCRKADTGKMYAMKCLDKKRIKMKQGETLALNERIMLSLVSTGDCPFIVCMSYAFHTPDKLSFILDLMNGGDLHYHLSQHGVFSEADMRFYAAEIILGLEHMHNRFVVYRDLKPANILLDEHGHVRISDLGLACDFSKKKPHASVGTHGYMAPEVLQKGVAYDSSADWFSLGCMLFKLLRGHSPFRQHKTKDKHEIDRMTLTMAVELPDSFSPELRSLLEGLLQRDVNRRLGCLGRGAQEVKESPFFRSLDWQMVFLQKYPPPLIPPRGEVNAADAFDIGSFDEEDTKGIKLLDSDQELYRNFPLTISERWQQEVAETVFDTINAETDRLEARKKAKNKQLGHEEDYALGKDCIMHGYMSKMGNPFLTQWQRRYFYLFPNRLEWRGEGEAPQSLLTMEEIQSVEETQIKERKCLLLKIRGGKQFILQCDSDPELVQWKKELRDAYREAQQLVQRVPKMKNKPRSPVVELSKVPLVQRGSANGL
Rtt109 Vps75: inhibitors of Candida albicans Rtt109/Vps75 histone acetyltransferase; purified Rtt109/Vps75, ThioGlo CoA-SH fluorescence, 4 h; inhibition, % at 34.9 µM; 0.16% of 330,000 active; AID 540336;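 active means inhibition of at least 50% in every replicate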
ALR inh: blocks human ALR sulfhydryl oxidase activity | inhibition, % (no concentration beside the values) | 3.8% of 290,000 active | purified ALR, DTT oxidation, H2O2 HRP-luminol luminescence;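 active means mean replicate inhibition above about 79%, with every replicate also reaching it, limit read from the data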
Rce1 inh: inhibitors of yeast Ras-converting enzyme; Q03530; AID 2563; 0.27% of 290,000 active; calls only; yeast membranes, quenched prenylated peptide cleavage fluorescence;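 active means fall in fluorescence gain of 50% or more versus controls, with final raw signal at or below 3038400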;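 further: plate controls were neutral control wells for no effect and wells lacking membranes for full effect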
Efflux pump inh: antifungal efflux pump inhibition, Nile Red retention; S. cerevisiae Candida pump triplex; inhibition, % at 10 µM; 0.44% of 330,000 active; AID 485275;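 active means plate passing quality check with inhibition over a set limit, or well fluorescence over plate mean plus 4 SD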;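 further: Nile Red retained in pooled yeast measured as flow cytometry median fluorescence; 0% = buffer negative control and 100% = Enniatin B positive control; higher means more Nile Red kept so more efflux inhibition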
Cmpd fluor yeast: flagged as fluorescent in efflux inhibitor counter-screen; S. cerevisiae AD/pABC3, compound fluorescence, flow cytometry; 4% of 1,700 active; fluorescence ratio to DMSO, % at 10 µM; shares compounds with Efflux pump inh;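 active means fluorescence ratio to DMSO above its plate's cutoff, the plate mean ratio plus 5 SD, cut at about 210% in these data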;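 further: unstained yeast with no Nile Red so the signal is compound autofluorescence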
CaMdr1 efflux inh: inhibitors of Candida albicans Mdr1 efflux pump | shares compounds with Efflux pump inh | S. cerevisiae AD/CaMDR1, Nile Red efflux, flow cytometry | inhibition, % at 10 µM | 1% of 1,700 active | AID 588518; in the data active means inhibition above about 26%;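 further: 0% = DMSO vehicle and 100% = reference inhibitor; higher means more Nile Red retained so more efflux inhibition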
Cdr2 pump inh: Candida Cdr2 efflux pump inhibition | shares compounds with Efflux pump inh | S. cerevisiae AD/CaCDR2, Nile Red retention, flow cytometry | Nile Red retention ratio vs DMSO, % at 10 µM | 4% of 1,700 active | AID 588520; in the data active means Nile Red retention ratio vs DMSO above about 190%;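 further: higher ratio means more blocking of Cdr2 efflux of the dye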
CaCdr1 efflux inh: blocks the Candida albicans Cdr1 efflux pump in yeast; shares compounds with Efflux pump inh; S. cerevisiae AD/CaCDR1, Nile Red efflux, flow cytometry; inhibition, % at 10 µM; 1% of 1,700 active;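 active means inhibition above the screen-wide mean plus twice its standard deviation, cut at about 32% in these data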
The depositor's hits bear a star; i = inactive; / = no result given; + = active, no number.

SMILES	HDAC3 inh	GRK2 aptamer HTS	Rtt109 Vps75	ALR inh	Rce1 inh	Efflux pump inh	Cmpd fluor yeast	CaMdr1 efflux inh	Cdr2 pump inh	CaCdr1 efflux inh
O=C(Nc1ccccc1F)Nc1ccc([N+](=O)[O-])cc1Cl	-1.1	2.0	-3.2	-0.9	i	0.2	/	/	/	/
COc1ccc(C(=O)NCc2ccc(Cl)c(Cl)c2)cc1OC	-3.6	0.0	3.7	-2.9	i	11.4*	87.3	-0.3	88.8	0.3
Cc1cc(S(=O)(=O)NCC(c2ccc3c(c2)OCO3)N2CCOCC2)ccc1F (centres undefined)	2.5	0.0	4.1	0.4	i	1.0*	100.0	-0.4	114.4	-0.1
Cn1c(=O)c(C#N)c(-c2ccc(F)cc2)c2cc(C(=O)c3cc(Cl)cc(Cl)c3O)cnc21	9.7	1.0	3.2	-12.8	i	0.3*	92.1	-0.3	105.7	-0.1
Cc1ccccc1OCC(=O)Nc1nnc(-c2ccco2)s1	/	7.0	-4.6	-1.2	/	0.0	103.0	0.0	101.8	0.0
O=C(NCCc1ccc(Cl)cc1)C1CCCO1 (centres undefined)	7.8	0.0	19.1	-18.7	i	-0.1	/	/	/	/
COC(=O)C1CC(C(=O)OC)C2C(C(=O)OC)CC(C(=O)OC)C12 (centres undefined)	/	/	0.3	/	/	/	/	/	/	/
O=C1C(Cc2cccc([N+](=O)[O-])c2)SC(=Nc2ccccc2)N1c1ccccc1 (centres undefined)	-5.7	0.0	-3.6	-37.1	i	13.5*	119.6	0.6	110.2	0.0
CCOC(=O)C1=C(CS(=O)(=O)c2ccccc2)NC(=O)NC1c1ccccc1 (centres undefined)	2.6	7.0	0.6	1.1	i	0.5*	89.9	0.0	96.0	0.0
COc1ccc(-c2cnc(SCC(=O)Nc3nc(C(C)(C)C)cs3)n2Cc2ccco2)cc1	-2.6	0.0	-10.0	20.7	i	0.4*	115.5	0.0	129.1	0.1
OCC1=C[C@@H](O)[C@@H]2C=CO[C@@H](O[C@@H]3O[C@H](CO)[C@@H](O)[C@H](O)[C@H]3O)[C@H]12	-0.2	2.0	6.7	/	/	0.2	/	/	/	/
Cc1ccc(C)c(OCc2cc(C(=O)N(C)Cc3nccs3)no2)c1	5.6	1.0	8.7	-2.1	i	-0.1	181.6	1.2	110.2	1.2
CC(C)c1c(C(=O)N/N=C/c2cccs2)nnn1-c1nonc1N	11.5	3.0	0.4	-2.9	i	-0.1	/	/	/	/
COc1ccc(/C=N/NC(=O)CNC(=O)c2ccc3c(c2)OCCO3)cc1OC	4.9	0.0	-1.2	-4.0	i	0.2	/	/	/	/
CCOC(=O)N1CCC(NC(=O)CN2C(=O)CCSc3ccccc32)CC1	-2.0	0.0	1.0	23.2	i	0.0	99.7	-0.1	90.1	-0.1
CCOc1ccccc1-c1nc(C(N)=O)c2[nH]c(=O)n(-c3cccc(C)c3)c2n1	-1.6	1.0	-6.8	9.8	i	0.7*	94.4	0.9	114.4	1.4
CCc1ccc(N=C2NC(=O)/C(=C/c3cc(OC)c(O)c(OC)c3)S2)cc1	-13.7	2.0	6.4	43.1	i	0.5*	126.1	0.1	101.5	0.0
O=C(OCc1ccccc1Cl)C1CC(=O)N(Cc2ccco2)C1 (centres undefined)	2.4	1.0	4.2	3.2	i	0.0	/	/	/	/
O=C1NC(=O)C(c2ccccc2)(c2ccc(Cl)cc2Cl)N1 (centres undefined)	/	/	6.2	/	/	/	/	/	/	/
COc1ccccc1CC(=O)NC(=O)c1ccccc1O	-28.3	6.0	1.6	-10.3	i	3.0*	104.5	-0.3	104.2	0.0
CCC(CO)Oc1cc(NC(=O)c2ccccc2[N+](=O)[O-])c2ncn(C(C)C)c2c1 (centres undefined)	7.8	3.0	9.9	-16.6	/	-0.5	/	/	/	/
COc1ccc(NC(=O)CCCCC(=O)Nc2ccc(OC)cc2OC)c(OC)c1	6.5	1.0	-11.0	-13.1	i	0.0	/	/	/	/
COc1ncccc1C(=O)NC1CCCc2c1cnn2-c1cc(C)cc(C)c1 (centres undefined)	-6.1	3.0	3.0	2.7	i	-0.2	100.0	-0.2	108.3	-0.1
O=S(=O)(c1ccc(Br)cc1F)N1CCC(O)CC1	/	/	1.7	/	/	/	/	/	/	/
O=S(=O)(Nc1cc(Sc2ncn[nH]2)c(O)c2ccccc12)c1ccccc1	/	/	+	/	/	/	100.3	-0.1	96.3	0.0
SMILES	HDAC3 inh	GRK2 aptamer HTS	Rtt109 Vps75	ALR inh	Rce1 inh	Efflux pump inh	Cmpd fluor yeast	CaMdr1 efflux inh	Cdr2 pump inh	CaCdr1 efflux inh
Cc1cccc(C(=O)OCC(=O)NC2CC2)c1O	0.2	1.0	-11.5	10.8	/	0.2	/	/	/	/
Cc1cccc(SC2CCN(C(=O)C3CCC(=O)N(C4CC4)C3)CC2)c1 (centres undefined)	-0.7	0.0	9.9	-1.6	i	0.0	/	/	/	/
CCOC(=O)c1ccc(S(=O)(=O)NC2CCC(C)CC2)cc1 (centres undefined)	1.9	3.0	0.7	-0.8	/	-0.2	/	/	/	/
CC(C)(C)NC(=O)C(c1ccc(F)cc1)N(C(=O)CCC(=O)Nc1ccccn1)C1CCCC1 (centres undefined)	-2.3	0.0	13.8	-2.1	i	2.4*	103.4	-0.1	131.0	-0.1
COc1cccc(/C=C/C(=O)N2CC(C)OC(C)C2)c1OC (centres undefined)	0.4	0.0	1.8	-5.0	/	1.7*	93.5	-0.2	102.9	-0.1
CCOC(=O)C1(C(F)(F)F)N=C(c2cccnc2)OC(N2CCCCC2)=N1 (centres undefined)	-1.0	3.0	-8.6	-5.5	i	5.5*	104.5	0.0	116.5	0.1
CCN(CC)S(=O)(=O)c1ccc(N2CCOCC2)c(NC(=O)CCC2CCCCC2)c1	0.0	4.0	7.5	0.6	i	13.3*	101.4	-0.2	93.5	-0.1
O=c1[nH]c2nc(Br)[nH]c(=O)c2[nH]1	/	/	6.4	/	/	/	/	/	/	/
Cc1c(C(=O)Nc2ccc3nc(N4CCOCC4)sc3c2)oc2ccccc12	14.3	0.0	9.5	-1.6	/	0.8*	109.0	-0.1	110.3	0.1
c1ccc2c(c1)ccc1nnnn12	6.3	1.0	6.4	-8.3	i	0.1	/	/	/	/
Cc1ccc(Nc2nnc(SCC(=O)NCC3CCCO3)s2)cc1C (centres undefined)	-11.0	0.0	12.4	40.4	/	0.1	/	/	/	/
COC(=O)c1cccc(-n2nnnc2SCC(=O)Nc2nc3c(s2)CCCC3)c1	5.3	1.0	-0.6	58.2	i	1.5*	79.0	-0.2	93.2	-0.2
CCCCCC(=O)N/N=C(\C)c1ccc(Cl)cc1	-0.9	8.0	1.5	-1.3	i	9.8*	111.1	0.0	97.5	-0.1
Cc1ccc(S(=O)(=O)N2CCOCC2)cc1NC(=O)COC(=O)CNC(=O)c1ccccc1	-3.3	1.0	-1.1	-0.5	i	9.1*	101.8	0.0	101.5	-0.1
O=C(Oc1ccccc1)n1c(=S)oc2ccccc21	3.0	1.0	-1.9	14.1	i	-0.2	/	/	/	/
